Test results published in PubChem BioAssay (Tox21).
Records with an inconclusive call do not appear. A call without a number means that no potency is given here. Activity calls are given as the source filed them. Calls come from the whole dose curve; as a rule, active = well fitted cell-killing curve with a large enough effect in the repeat runs; inconclusive = weak or mixed curves; inactive = flat fitted curve, though single readings scatter.

Assay: qHTS assay to identify small molecule antagonists of the estrogen related receptor (ERR) signaling pathway from Tox21 library - cell viability counter screen (AID 1224834); note: nearly all actives have a fitted effect of over 30% in size
Conditions: ERR reporter cells viability, CellTiter-Fluor, 17.5 h; series mostly up to 92.4 µM
Method in brief: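 ERR cells, 2,000/well; 6 h settle at 37 C/5% CO2; pin-tool compound transfer in DMSO; 17.5 h at 37 C; CellTiter-Fluor, 30 min; fluorescence intensity.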
Potency is the fitted concentration of half-maximal effect.

Row | SMILES | Potency
1 | C=C(C)[C@@H]1CCC2=CCC[C@@H](C)[C@]2(C)C1 | inactive
2 | Oc1c(I)cc(I)c2cccnc12 | 29.8 µM (active)
3 | CN1CCCC(n2nc(Cc3ccc(Cl)cc3)c3ccccc3c2=O)CC1 (stereo not given) | 29.8 µM (active)
4 | CCC1NC(=O)c2cc(S(N)(=O)=O)c(Cl)cc2N1 (stereo not given) | inactive
5 | CCC=CC#N | inactive
6 | CC1CC(C)C(=O)C1=O (stereo not given) | inactive
7 | C1COC1 | inactive
8 | CCCCCCC(C)(C)C(=O)O | inactive
9 | Cc1cccc(N(C)C(=S)Oc2ccc3c(c2)CCC3)c1 | inactive
10 | O=C1c2ccccc2C(=O)c2c(O)c(O)cc(O)c21 | 30.6 µM (active)
11 | CC1CC(OC(=O)C(O)c2ccccc2)CC(C)(C)N1C (stereo not given) | inactive
12 | CCOC(C)=O | inactive
13 | CCCCC(CC)COP(=O)(O)O (stereo not given) | inactive
14 | CC(CCC(=O)O)C(=O)O (stereo not given) | inactive
15 | CCC(C)COC(=O)CC(C)C (stereo not given) | inactive
16 | CCCCN(CCCC)C(C(N)=O)c1ccc(OC)cc1 (stereo not given) | inactive
17 | Cc1ccco1 | inactive
18 | CCCCCC[C@@H](O)C/C=C\CCCCCCCC(=O)OCC(O)CO (stereo not given in full) | inactive
19 | CCOC(=O)/C=C/C(=O)OCC | inactive
20 | C[C@@H]1CN(CCCn2c3ccccc3c3ccccc32)C[C@H](C)N1 | 29.8 µM (active)

Row | SMILES | Potency
21 | O=c1[nH]c2ccc(Cl)cc2o1 | inactive
22 | O=C1Cc2cc(Cl)ccc2N1 | inactive
23 | CCC(C)COC(C)=O (stereo not given) | inactive
24 | Nc1nnc(-c2ccc([N+](=O)[O-])o2)o1 | 48.6 µM (active)
25 | N#[N+]c1ccc2c(S(=O)(=O)[O-])cccc2c1O | inactive
26 | Cc1cc(O)c(C)c(C)c1O | inactive
27 | Oc1cccc(Nc2ccccc2)c1 | inactive
28 | CC(=O)OCC(=O)NCCCOc1cccc(CN2CCCCC2)c1 | inactive
29 | O=C(/C=C/c1ccccc1)OCCc1ccccc1 | inactive
30 | CC(=O)Nc1ccc(C)cc1C | inactive
31 | COC(=O)c1nc(Cl)c(Cl)nc1N | 11.9 µM (active)
32 | CCCCCC[C@@H](O)C/C=C\CCCCCCCC(=O)O | inactive
33 | NCCNCCO | inactive
34 | Cc1ccc2c(Br)cc(Br)c(O)c2n1 | 11.9 µM (active)
35 | O=C(O)C[C@H](NC(=O)OCc1ccccc1)C(=O)O | inactive
36 | O=C(Nc1cccc2c(=O)cc(-c3nn[nH]n3)oc12)c1ccc(OCCCCc2ccccc2)cc1 | inactive
37 | CCOC(=O)c1ccc(I)cc1 | inactive
38 | CC(=O)c1ccc([N+](=O)[O-])cc1 | inactive
39 | CC[N+](CC)(CCNC(=O)C(=O)NCC[N+](CC)(CC)Cc1ccccc1Cl)Cc1ccccc1Cl | inactive
40 | Cc1ccc(C(C)(C)O)cc1 | inactive
